MITF inh: inhibitors of human MITF | O75030 | AlphaScreen MITF homodimerization, bead proximity signal | inhibition, % at 2.6 µM | actives 0.91% (n = 650,000) | AID 1259374; in the data active means inhibition above about 50%
Target sequence (O75030 whole entry, looked up): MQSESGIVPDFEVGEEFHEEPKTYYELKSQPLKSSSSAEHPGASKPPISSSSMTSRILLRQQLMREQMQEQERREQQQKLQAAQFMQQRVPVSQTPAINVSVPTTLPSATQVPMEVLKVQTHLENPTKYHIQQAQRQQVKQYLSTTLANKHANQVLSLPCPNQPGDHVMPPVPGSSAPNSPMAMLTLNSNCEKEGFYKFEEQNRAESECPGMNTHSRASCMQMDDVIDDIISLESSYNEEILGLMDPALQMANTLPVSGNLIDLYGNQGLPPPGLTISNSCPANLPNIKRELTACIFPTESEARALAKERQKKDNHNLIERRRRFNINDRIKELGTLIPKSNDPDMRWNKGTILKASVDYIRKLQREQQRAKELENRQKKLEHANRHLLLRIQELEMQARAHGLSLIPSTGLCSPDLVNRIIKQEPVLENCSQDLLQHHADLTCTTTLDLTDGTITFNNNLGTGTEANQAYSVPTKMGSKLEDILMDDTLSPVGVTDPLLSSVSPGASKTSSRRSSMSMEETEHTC
FBW7 activator: human FBW7 E3 ligase activation, primary screen; AID 1259310; AlphaScreen FBW7–phospho-cyclin E peptide binding, activator screen; normalized activity (activation), % at 26.1 µM; actives 0.13% (n = 650,000); in the data active means normalized activity above about 1.9%;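 further: purified mutant Fbw7 with reduced substrate affinity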
GPR151 activ: activators of human GPR151; PathHunter beta-arrestin GPR151 cells, luminescence; activation, % at 11.2 µM; actives 1% (n = 650,000); in the data active means activation above about 4.9%
TEAD-YAP block: TEAD-YAP interaction inhibition. actives 1.4% (n = 640,000). inhibition, % at 9.12 µM. HEK-TIYL cells, TEAD-Gal4/YAP UAS-luciferase luminescence; in the data active means inhibition above about 32%
Large screens that a line does not name were inactive; ! = repeats disagree. Rows were chosen to be rich in hits. Some 3.5% of all compounds tested hit in one or more screens of this group.

COc1ccc(Nc2cc(N3CCCCC3C)c3noc4c3c2C(=O)c2ccccc2-4)cc1 (configuration not stated)	MITF inh 50.7
COc1ccc(CCNC(=O)C(C)Oc2cccc(Cl)c2)cc1OC (configuration not stated)	none
Cn1nc(-c2ccc([N+](=O)[O-])cc2)nc2c(=O)n(C)c(=O)nc1-2	TEAD-YAP block 55
O=C(Cc1ccccc1)Nc1ccc(-c2nc3cccnc3s2)cc1	none
c1ccc(-c2ncn(-c3ccc(Nc4nccc(-c5cccc(N6CCOCC6)c5)n4)cc3)n2)nc1	TEAD-YAP block 80
Oc1ccc(CCNc2ncnc3nc(-c4ccc(N5CCOCC5)nc4)[nH]c23)cc1	none
COc1ccc(Cl)cc1C(=O)Nc1c2c(nn1-c1ccccc1C)CS(=O)(=O)C2	none
CN=c1scc(-c2ccccc2F)n1/N=C/c1ccsc1	TEAD-YAP block 99.1
COc1cc(C(=O)Nc2ccc(I)cc2)cc(OC)c1OC	TEAD-YAP block 34.7
O=C(c1ccc(Br)cc1)N1CCN(c2c(Cl)cccc2[N+](=O)[O-])CC1	none
Cc1cc(O)c(C=O)c2c1C(=O)Oc1c(COC(=O)/C=C/C(=O)O)c(O)c(C(=O)O)c(C)c1O2	MITF inh 76
COc1ccccc1NC(=O)Cn1c(C)cc(=O)c2ccccc21	TEAD-YAP block 64
CCN(CC)S(=O)(=O)c1ccc2[nH]c3nc(SCc4cccnc4)nnc3c2c1	TEAD-YAP block 37.4
Cc1ccc2c(c1)NC(=O)c1cc(NC(=O)c3ccccc3Br)ccc1O2	TEAD-YAP block 44
CN1CCN(CCOCCOc2ccc(Br)cc2Cl)CC1	none
Cc1ccccc1-n1c(SCC(=O)N2CCOCC2)nnc1-c1ccccn1	none
CC1CCc2c(sc(NC(=O)c3ccco3)c2C(=O)O)C1 (configuration not stated)	TEAD-YAP block 33.3
Cc1nc2ccccn2c1-c1csc(Nc2ccc(Br)cc2Br)n1	TEAD-YAP block 55.3
CN(C)CCNC(=O)c1ccc(-c2cnc3c(Nc4ccc5[nH]ccc5c4)nccn23)cc1	TEAD-YAP block 39
c1ccc2sc(Nc3nc4ccccc4s3)nc2c1	none
N#Cc1ccccc1OCC(=O)NC(=O)NC1CCCC1	TEAD-YAP block 62
COc1ccc(C)cc1NC(=O)c1cn(-c2ccc(C)c(C)c2)c(=O)c2ccccc12	none
COc1cccc(C(c2sc3nc(C)nn3c2O)N2CCC(C(N)=O)CC2)c1 (configuration not stated)	none
COc1ccc(-c2cnc3ccc(N[C@H](CO)C(C)C)nn23)c(OC)c1	FBW7 activator 2.0
Cc1ccc(N(CC(=O)NC2CCCCCC2)S(C)(=O)=O)c(C)c1	none
O=C(Nc1ccccn1)c1ccc(-c2ccccc2)cc1	TEAD-YAP block 75
CCCNC(=O)Cn1cnc2sc(C(=O)NCCCOC)c(C)c2c1=O	FBW7 activator 3.2
Cc1c(C(=O)NCc2cccnc2)oc2ccc3c(c12)C(=O)CC1(CCCC1)O3	TEAD-YAP block 40
Cc1cc(C)cc(N=C2NC(=O)/C(=C/c3ccc(OCc4ccc(Br)cc4)c(Br)c3)S2)c1	none
CCOC(=O)c1c(NC(=O)CSc2n[nH]c(-c3ccncc3)n2)sc(C(C)=O)c1C	none
Nc1c(C(=O)NCCc2ccccc2)nnn1-c1ccc2c(c1)OCCO2	none
CC(NC(=O)Cn1ncc2c(Cl)cccc21)c1ccc2c(c1)OCCO2 (configuration not stated)	none
N#CC1=C2SCC(O)(c3ccco3)N2C(=O)CC1c1ccc(F)cc1 (configuration not stated)	TEAD-YAP block 42.8
CCOC(=O)c1sc(NC(=O)c2cccc3ccccc23)nc1C	TEAD-YAP block 42
Cn1c(=O)c2c([nH]c(=S)n2CC(=O)NC(C)(C)C)n(C)c1=O	none
CC(SCC(=O)O)=C1C(=O)c2ccccc2C1=O	none
CCCC(=O)Nc1scc2c(C(=O)OCC)nn(-c3ccccc3)c(=O)c12	none
COC(=O)c1cc(Nc2ccc(N(C)C)cc2)c2cc(C)ccc2n1	none
O/N=C1/CC(O)(C(F)(F)F)Oc2ccc(Cl)cc21 (configuration not stated)	none
NC(=O)c1ccccc1Nc1ccnc(Nc2ccc(N3CCNCC3)cc2)c1	none
CN1CCC(=NNC(=O)C2COc3ccccc3O2)CC1 (configuration not stated)	TEAD-YAP block 38
Cc1ccccc1NC(=O)c1sc2nc3c(cc2c1N)C(=O)CCC3	TEAD-YAP block 39
Cc1ccc(S(=O)(=O)Nc2cc3c4c(oc3c3ccccc23)CC(C)CC4)c(C)c1 (configuration not stated)	none
Cc1ccccc1OCCCn1cc(C=C2C(=O)N(C)C(=O)N(C)C2=O)c2ccccc21	TEAD-YAP block 34.4
C=CCN=C(CC)C1=C(O)CC(C)(C)CC1=O	none
Cc1cc(NC(=O)c2ccc3c(c2)C(=O)N(CC2CCCO2)C3=O)no1 (configuration not stated)	none
CN1CCN(C(=O)c2ccc(-c3nc(NCc4nc5ccccc5[nH]4)c4ncn(-c5ccsc5)c4n3)cc2)CC1	TEAD-YAP block 58.5
COCCNc1ccnc2c(-c3cccc(C(=O)O)c3)cnn12	TEAD-YAP block 98.6
Cc1ccc(C)c2nc(SCC(=O)NCC3CCCO3)c(C#N)cc12 (configuration not stated)	none
Oc1cccc2ccc(/C=C/c3ccc4c(c3)OCCO4)nc12	TEAD-YAP block 92.0
Cc1ccc2c(c1)c(-c1ccccc1)c(-c1ccccc1)n2CCC#N	none
COc1cc(Nc2nc3c(NCCO)ncnc3n2C(C)C)cc(OC)c1OC	none
COC(=O)c1cnc(Nc2cc(Cl)ccc2OC)c2ccccc12	none
O=C(Nc1cccc(F)c1)c1ccc(Oc2ccccc2)cc1	none
Cc1ccc(-c2csc(/C(C#N)=C\Nc3ccc(S(N)(=O)=O)cc3)n2)cc1	FBW7 activator 2.7
Cc1cc2nc(-c3cccc(N)c3)oc2cc1C	TEAD-YAP block 35
c1cn2c(-c3ccc4[nH]ccc4c3)cnc2c(Nc2ccc3[nH]ccc3c2)n1	none
CCOC(=O)c1c(C)n(-c2ccccc2)c2ccc(OC(=O)c3ccccc3[N+](=O)[O-])cc12	none
NNC(=O)Nc1cccc2nsnc12	TEAD-YAP block 66
Cc1cc(=O)[nH]c(NC2CCN(C(=O)N3c4ccccc4Sc4ccccc43)CC2)n1	TEAD-YAP block 56.3
Oc1ccccc1/C=N/N1CCN(Cc2ccc(Cl)cc2)CC1	none
CCOC(=O)c1cc(NC(=O)Cn2cc(C=O)c3ccccc32)ccc1Cl	TEAD-YAP block 35.2
NC(=O)/C(=C/c1cccc([N+](=O)[O-])c1)NC(=O)c1cccc(Br)c1	none
O=C(/C=C/Nc1cccc2cccnc12)c1ccccc1	none
CCCN1Cc2cccc(C(=O)O)c2C1=O	none
CCC1=C[C@@H]2CN(C1)Cc1c([nH]c3ccccc13)[C@@](C(=O)OC)(c1cc3c(cc1OC)N(C)[C@H]1[C@@](O)(C(=O)OC)[C@H](OC(C)=O)[C@]4(CC)C=CCN5CC[C@]31[C@@H]54)C2	TEAD-YAP block 65
COc1ccc(-c2ncc(C(=O)NCc3cccc(C(F)(F)F)c3)s2)cc1	none
N#CC1=C(N)Oc2cc3ccccc3cc2C1c1ccc(F)cc1 (configuration not stated)	TEAD-YAP block 47.0
Cc1ccc(C2Oc3ccccc3C3=C2C(c2ccc(Cl)cc2)n2ncnc2N3)cc1 (configuration not stated)	none
COc1ccc(-c2cc(CC(=O)NCc3ccc(Cl)cc3)no2)cc1OC	TEAD-YAP block 47.2
COc1cc(C(=O)NN=C2CCC(c3ccccc3)CC2)cc(OC)c1OC (configuration not stated)	TEAD-YAP block 61
CCCn1c(NC(=O)c2cccc(S(=O)(=O)N(C)C(C)C)c2)nc2ccccc21	TEAD-YAP block 34
Cc1ccc(C2C3=C(CCCC3=O)Nc3c2c(=O)n(C)c(=O)n3C)o1 (configuration not stated)	none
CCOc1ccc(S(=O)(=O)N2CC(=O)Nc3ccccc32)cc1	TEAD-YAP block 42.0
Cc1cc2nnc(SCC(=O)NCc3ccco3)n2c2ccccc12	TEAD-YAP block 48.1

Screening results (PubChem)
